Assay outcomes deposited in PubChem BioAssay by National Center for Advancing Translational Sciences (NCATS).
PLK1 PBD inh: qHTS for Inhibitors of PLK1-PDB (polo-like kinase 1 - polo-box domain): Primary Screen; Plk1 PBD binding of FITC phosphopeptide, fluorescence polarization; Potency, µM, without a hit: max response, negative = inhibition, most hits filed as inhibitors; actives 2.8% (n = 360,000); note: series mostly up to about 57 µM; % is set by controls: 0 for no effect and ±100 for the full control effect; nearly all actives have a fitted effect of over 65% in size
Target sequence (P53350 whole entry, looked up, the tested form may be a part): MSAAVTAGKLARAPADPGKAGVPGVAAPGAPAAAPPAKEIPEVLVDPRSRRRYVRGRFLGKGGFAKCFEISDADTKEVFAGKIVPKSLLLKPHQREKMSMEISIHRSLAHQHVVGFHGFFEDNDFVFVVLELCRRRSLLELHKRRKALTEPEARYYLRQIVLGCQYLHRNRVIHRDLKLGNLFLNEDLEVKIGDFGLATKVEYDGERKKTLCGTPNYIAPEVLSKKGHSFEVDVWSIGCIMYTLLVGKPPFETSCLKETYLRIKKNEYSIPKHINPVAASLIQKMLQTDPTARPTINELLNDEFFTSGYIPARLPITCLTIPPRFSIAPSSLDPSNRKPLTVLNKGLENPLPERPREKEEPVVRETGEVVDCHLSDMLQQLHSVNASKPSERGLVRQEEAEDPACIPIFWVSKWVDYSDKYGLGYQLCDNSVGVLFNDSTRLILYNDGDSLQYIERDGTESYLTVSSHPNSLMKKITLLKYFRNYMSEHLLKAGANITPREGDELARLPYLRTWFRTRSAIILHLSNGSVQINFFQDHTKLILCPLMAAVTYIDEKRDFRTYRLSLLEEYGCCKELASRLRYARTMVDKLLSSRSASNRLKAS
BRCA1 expr up: qHTS Assay to Identify Small Molecule Activators of BRCA1 Expression | actives 1.1% (n = 380,000) | Potency, µM (series often up to 46.1 µM), for the others: at the top dose activation, actives largely listed as activators | MCF7-BRCA1-FFLuc reporter, luminescence, 48 h; response scale: scaled: vehicle 0%, 10 µM genistein 100%; note: nearly all actives have a fitted effect of over 80% in size
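Activators of BRCA1 expression were detected as increased firefly luciferase luminescence in engineered MCF7 cells after 48 h compound incubation. Signals were scaled to genistein 10 microM as full activation.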
VDR inh: Inhibitors of the vitamin D receptor (VDR): qHTS | VDR-SRC2-3 peptide fluorescence polarization, 2 h | Potency, µM, inactives show max response, negative = inhibition, most hits filed as inhibitors | actives 0.93% (n = 400,000) | Vitamin D3 receptor (Homo sapiens), P11473; note: % is set by controls: 0 for no effect and ±100 for the full control effect
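FP read-out; VDR + SRC2-3 coactivator peptide; 23 nl compound by pintool; 2 h RT incubation; reagents held at 4 deg C, protected from light.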
Tb PFK inh-1: qHTS Assay to Find Inhibitors of T. brucei phosphofructokinase. ATP-dependent 6-phosphofructokinase (Trypanosoma brucei brucei), O15648. T. brucei PFK, ADP-Glo luminescence. Potency, µM (highest dose often 57.5 µM), for the others: at the top dose activity, negative = inhibition, hits mostly inhibitors. actives 0.17% (n = 330,000). AID 485367, 2010;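 note: 0% = uninhibited 1x PFK enzyme wells and -100% = no-enzyme wells; nearly all actives have a fitted effect of over 60% in size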
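Activity is normalized to no-enzyme wells (full inhibition) and 1.25 nM enzyme wells (no inhibition). Reaction: 0.5 mM F6P, 0.1 mM ATP, 45 min RT, ADP-Glo luminescence; concentration-response curves fitted and classed by quality.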
TbPFK ATP: Tb PFK orthogonal confirmatory assay using ATP depletion (Kinase-Glo Plus) as an alternative measure of Tb PFK activity: Hit Validation; shares compounds with Tb PFK inh-1; Tb PFK enzyme, ATP depletion, Kinase-Glo Plus luminescence; Potency, µM (top dose mostly 57.5 µM), without a hit: at the highest dose inhibition; actives 47% (n = 1,100); AID 504636, 2011; calls by dose curve; note: nearly all actives have a fitted effect of over 60% in size
Tb PFK inh-2: Inhibitors of T. brucei phosphofructokinase: Hit Validation; purified T. brucei PFK, ADP-Glo luminescence, 45 min; shares compounds with Tb PFK inh-1; Potency, µM (top dose mostly 57.5 µM), without a hit: at the highest dose activity change, negative = inhibition, most hits filed as inhibitors; AID 504637, 2011; actives 41% (n = 1,100);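 note: plate controls were full PFK enzyme control for no effect and no enzyme control for full effect; nearly all actives have a fitted effect of over 60% in size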
* hit, by the source's call. Rows were chosen to be rich in hits. Some 3.9% of all compounds tested hit in one or more screens of this group. Unless noted, calls come from the whole dose curve; as a rule, active = well fitted curve in the direction sought with a large enough effect; inconclusive = small, poorly fitted or top-dose-only effect, or another doubt; inactive = no such curve, though single readings can be large; an effect the other way counts as inactive or inconclusive. Potency is the fitted concentration of half-maximal effect.

Results for Fc1ccc(C2CC(c3ccco3)=Nc3ccccc3S2)cc1 (centres undefined) ?
PLK1 PBD inh: -8%; BRCA1 expr up: -21%; VDR inh: -35%; Tb PFK inh-1: inconclusive; TbPFK ATP: 7%; Tb PFK inh-2: -12%

What do the screens show for `CCN1CCN(C(=O)COc2ccc(S(=O)(=O)N3CCOCC3)cc2C)CC1`?
PLK1 PBD inh: 0%; BRCA1 expr up: -3%; VDR inh: -5%; Tb PFK inh-1: 5%

Results for COc1ccc(CCNC(=O)c2cc3c(=O)n4cccc(C)c4nc3n(Cc3ccco3)c2=N)cc1OC ?
PLK1 PBD inh: -30%; BRCA1 expr up: -12%; VDR inh: -14%; Tb PFK inh-1: inconclusive; TbPFK ATP: -2%; Tb PFK inh-2: 1%

Results for COc1ccc(CCNC(=O)c2c(N)n(CCN3CCOCC3)c3nc4ccccc4nc23)cc1OC ?
PLK1 PBD inh: 3%; BRCA1 expr up: -44%; VDR inh: -4%; Tb PFK inh-1: 0%

Results for CSc1ccc(C(=O)C2CCCN(C)C2)cc1 (centres undefined) ?
PLK1 PBD inh: 1%; BRCA1 expr up: -12%; VDR inh: -5%; Tb PFK inh-1: 0%

Results for CCNc1nc(NCC)n2c(SCC(=O)Nc3ccc(C)c(C)c3)nnc2n1 ?
PLK1 PBD inh: -2%; BRCA1 expr up: -21%; VDR inh: 10%; Tb PFK inh-1: 13µM*; TbPFK ATP: inconclusive; Tb PFK inh-2: inconclusive

Results for O=C(N/N=C\C=C\c1ccc2c(c1)OCO2)C1COc2ccccc2O1 (centres undefined) ?
PLK1 PBD inh: -5%; BRCA1 expr up: -18%; VDR inh: -6%; Tb PFK inh-1: 27µM*; TbPFK ATP: 17µM*; Tb PFK inh-2: 21µM*

What do the screens show for `O=C(O)CCCNC(=O)c1ccc(NC(=O)Cc2ccc(Cl)cc2)cc1`?
PLK1 PBD inh: 1%; BRCA1 expr up: 30%; VDR inh: -1%; Tb PFK inh-1: inconclusive; TbPFK ATP: inconclusive; Tb PFK inh-2: inconclusive

Results for C[N+]1([O-])[C@@H]2CC(OC(=O)[C@@H](CO)c3ccccc3)C[C@@H]1[C@H]1O[C@H]12 (some centres undefined) ?
VDR inh: -1%

What do the screens show for `CSc1ccc(C(=S)N2CCN(C)CC2)cc1`?
PLK1 PBD inh: 30µM*; BRCA1 expr up: -4%; VDR inh: -54%; Tb PFK inh-1: inconclusive; TbPFK ATP: 21µM*; Tb PFK inh-2: inconclusive

What do the screens show for `COc1cccc(CNc2ccc(F)c([N+](=O)[O-])c2)c1O`?
PLK1 PBD inh: -4%; BRCA1 expr up: 27%; VDR inh: -4%; Tb PFK inh-1: inconclusive; TbPFK ATP: 19µM*; Tb PFK inh-2: 30µM*

What do the screens show for `CC1(C)C(O)CC(=O)[C@]2(C)C1CC(=O)[C@]1(C)C2CC[C@@]2(C)C(c3ccoc3)OC(=O)C3O[C@@]321` (some centres undefined)?
VDR inh: -1%

Results for COc1ccc(CNC(=O)N2CCN(c3cccc(Cl)c3)CC2)cc1OC ?
PLK1 PBD inh: 1%; BRCA1 expr up: -29%; VDR inh: 3%; Tb PFK inh-1: 27µM*; TbPFK ATP: 12µM*; Tb PFK inh-2: 24µM*

Results for CCn1c(=O)c(C(=O)Nc2nc3ccccc3[nH]2)c(O)c2ccccc21 ?
PLK1 PBD inh: -10%; BRCA1 expr up: -44%; VDR inh: -5%; Tb PFK inh-1: inconclusive; TbPFK ATP: -32%; Tb PFK inh-2: inconclusive

What do the screens show for `O=C(NN1C(=O)CSC1=S)C(=O)NN1C(=O)CSC1=S`?
PLK1 PBD inh: -27%; BRCA1 expr up: 30%; VDR inh: 9%; Tb PFK inh-1: inconclusive; TbPFK ATP: inconclusive; Tb PFK inh-2: -9%

What do the screens show for `CN1CCN(C(=S)c2ccc(N(C)C)cc2)CC1`?
PLK1 PBD inh: 10µM*; BRCA1 expr up: 12%; VDR inh: inconclusive; Tb PFK inh-1: inconclusive; TbPFK ATP: 12µM*; Tb PFK inh-2: 27µM*

Results for O=S(=O)(c1ccc2nc(COc3ccc(Cl)cc3Cl)[nH]c2c1)N1CCOCC1 ?
PLK1 PBD inh: -7%; BRCA1 expr up: -44%; VDR inh: 25%; Tb PFK inh-1: inconclusive; TbPFK ATP: inconclusive; Tb PFK inh-2: inconclusive

What do the screens show for `CCCCCn1c(=O)c(C(=O)Nc2nc3ccccc3[nH]2)c(O)c2ccccc21`?
PLK1 PBD inh: 0%; BRCA1 expr up: -8%; VDR inh: -16%; Tb PFK inh-1: 1%

What do the screens show for `CN[C@@H](C)[C@H]1CC[C@@H](N)[C@@H](O[C@@H]2[C@@H](O)[C@@H](O[C@H]3OC[C@@](C)(O)[C@@H](NC)[C@@H]3O)[C@H](N)C[C@@H]2N)O1` (tested in a mixture with another compound)?
VDR inh: 4%

How did CSc1ncc(C(=O)Nc2ccc(Cl)cc2C(=O)c2ccccc2)c(C)n1 do in these assays?
VDR inh: 0%

How did CN1CCCC2(CCN(C(=O)c3csnn3)CC2)C1 do in these assays?
VDR inh: 8%
